An excerpt weighted towards active compounds, which were near 1.2% of everything screened.
NS1 function inh – inhibitors of influenza NS1 protein function; Potency, µM (top dose mostly 46.1 µM), without a hit: top-dose activity, positive = more growth; hit rate 0.4% among 270,000; calls by dose curve; also: actives are rising curves; nearly all actives have a fitted effect of over 50% in size
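S. cerevisiae expressing influenza A NS1, grown in glucose, washed, then diluted 1:100 into pH 6.0 -URA galactose medium with 23 nl compound. Growth recovery read as OD600; NS1-free strain serves as control.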
AMA1-RON2 inh – disrupts binding of P. falciparum AMA1 to RON2; AID 720542; hit rate 0.2% among 360,000; Potency, µM (top dose mostly 58.2 µM), for inactives: at the highest dose activity change, negative = inhibition, most hits filed as inhibitors; AlphaScreen AMA1-biotinylated RON2 peptide binding;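 also: 0% = vehicle wells and -100% = peptide control; nearly all actives have a fitted effect of over 45% in size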
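AMA1 (3D7) with his tag at 25 nM final met compounds first, then biotinylated RON2 peptide at 25 nM; detection used donor plus acceptor beads, 10 µg/mL apiece, read by AlphaScreen after 30 min at room temperature.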
Giardia FBPA inh-1 – Giardia lamblia aldolase inhibition; Potency, µM (series often up to 59.6 µM), for inactives: top-dose activity, negative = inhibition, actives largely listed as inhibitors; hit rate 0.71% among 290,000; purified Giardia FBPA; also: % is scaled to controls: 0 for no effect and ±100 for the full control effect; nearly all actives have a fitted effect of over 55% in size
Target sequence (A8B2U2 whole entry, looked up): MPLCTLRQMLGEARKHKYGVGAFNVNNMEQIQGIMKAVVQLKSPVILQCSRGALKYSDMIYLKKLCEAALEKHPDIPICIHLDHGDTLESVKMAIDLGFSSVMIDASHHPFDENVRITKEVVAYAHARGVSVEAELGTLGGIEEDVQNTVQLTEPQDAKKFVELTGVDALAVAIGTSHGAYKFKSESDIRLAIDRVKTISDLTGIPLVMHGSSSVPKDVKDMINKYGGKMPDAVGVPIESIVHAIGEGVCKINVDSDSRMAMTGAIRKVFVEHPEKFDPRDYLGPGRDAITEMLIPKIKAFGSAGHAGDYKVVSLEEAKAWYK
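Giardia FBPA (40 nM reagent) was preincubated 10 min at RT with compound (up to 57.5 uM final), then substrate plus GAPDH/TPI/NAD/arsenate coupling system with diaphorase/resazurin was added; resorufin fluorescence (525/598 nm) was read after 20 min.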
TbPYK inhibitor – inhibitors of Trypanosoma brucei pyruvate kinase. TbPYK enzyme, Kinase-Glo Plus ATP luminescence, 45 min. hit rate 0.12% among 410,000. Potency, µM (highest dose often 76.8 µM), inactives show at the highest dose activity, negative = inhibition, actives largely listed as inhibitors; also: % is scaled to controls: 0 for no effect and ±100 for the full control effect; nearly all actives have a fitted effect of over 50% in size
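In this concentration-response screen, enzyme-free wells defined baseline while DMSO plates tracked drift. Each reaction combined TbPYK, substrate, compound and 130 uM ADP for 45 min at room temperature. Kinase-Glo Plus luminescence gave the signal.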
LmPK inhibitor – LmPK (Leishmania mexicana) enzyme inhibition. purified LmPK, Kinase-Glo ATP luminescence, 1 h. AID 1721. Q27686. Potency, µM (titrated, usually from 57.5 µM), without a hit: at the highest dose activity change, negative = inhibition, usual class: inhibitors. hit rate 0.37% among 290,000; also: % is scaled to controls: 0 for no effect and ±100 for the full control effect
Target sequence (Q27686 whole entry, looked up): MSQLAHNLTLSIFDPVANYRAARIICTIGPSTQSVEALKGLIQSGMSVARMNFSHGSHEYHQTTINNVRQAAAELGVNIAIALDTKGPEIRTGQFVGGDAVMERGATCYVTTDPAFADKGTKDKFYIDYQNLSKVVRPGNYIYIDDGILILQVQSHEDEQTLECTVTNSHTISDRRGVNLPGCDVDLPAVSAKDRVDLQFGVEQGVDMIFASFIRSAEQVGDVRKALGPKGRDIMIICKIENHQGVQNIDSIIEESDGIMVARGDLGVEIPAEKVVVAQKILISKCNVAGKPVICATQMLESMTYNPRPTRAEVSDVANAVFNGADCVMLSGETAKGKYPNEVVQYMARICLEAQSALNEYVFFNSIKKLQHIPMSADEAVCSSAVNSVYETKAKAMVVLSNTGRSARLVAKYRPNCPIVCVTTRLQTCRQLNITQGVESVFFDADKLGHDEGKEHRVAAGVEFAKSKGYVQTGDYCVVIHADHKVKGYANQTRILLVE
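0.1 nM LmPK, 0.5 mM PEP, 0.1 mM ADP; 50 mM imidazole pH 7.2, 7 mM MgCl2, 50 mM KCl; 1 h RT. Kinase-Glo luminescence readout, normalized to no-enzyme (full inhibition) and uninhibited wells.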
Giardia growth – inhibitors of Giardia lamblia growth. shares compounds with Giardia FBPA inh-1. Giardia lamblia trophozoite growth inhibition. Potency, µM (top dose mostly 57.5 µM), for the others: at the highest dose activity change, negative = inhibition, actives largely listed as inhibitors. hit rate 5% among 1,500;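 also: trophozoites exposed to compound for 48 h at 37 °C; % is scaled to controls: 0 for no effect and ±100 for the full control effect; nearly all actives have a fitted effect of over 70% in size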
Mammalian tox – toxic to mammalian cells in Giardia aldolase counter-screen; shares compounds with Giardia FBPA inh-1; Potency, µM (top dose mostly 57.5 µM), without a hit: top-dose viability change, negative = toxicity, hits mostly inhibitors; AID 2786; mammalian cell viability counter-screen, qHTS; hit rate 4% among 1,500;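 also: Chinese hamster ovary cells used as mammalian cytotoxicity surrogate; viability measured as cellular ATP by luminescence; compound exposure lasted 48 h before reading; % is scaled to controls: 0 for no effect and ±100 for the full control effect; nearly all actives have a fitted effect of over 60% in size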
Giardia FBPA inh-2 – confirmation of Giardia fructose-bisphosphate aldolase inhibitors. shares compounds with Giardia FBPA inh-1. purified Giardia aldolase enzyme activity, qHTS. Potency, µM (titrated, usually from 57.5 µM), for the others: at the top dose activity change, negative = inhibition, hits mostly inhibitors. hit rate 5% among 1,500; also: % is scaled to controls: 0 for no effect and ±100 for the full control effect; nearly all actives have a fitted effect of over 45% in size
Rabbit aldolase – rabbit FBP aldolase inhibition by Giardia aldolase hits; hit rate 4% among 1,500; Rabbit muscle FBPA enzyme inhibition, selectivity counter-screen; shares compounds with Giardia FBPA inh-1; Potency, µM (top dose mostly 57.5 µM), inactives show top-dose activity, negative = inhibition, usual class: inhibitors; AID 2794; also: % is scaled to controls: 0 for no effect and ±100 for the full control effect; nearly all actives have a fitted effect of over 60% in size
GAPDH counter – GAPDH inhibition flagged for Giardia aldolase hits; hit rate 6% among 1,500; GAPDH coupling enzyme counterscreen, biochemical, qHTS; shares compounds with Giardia FBPA inh-1; Potency, µM (series often up to 57.5 µM), without a hit: top-dose activity change, negative = inhibition, hits mostly inhibitors; AID 2795; also: % is scaled to controls: 0 for no effect and ±100 for the full control effect; nearly all actives have a fitted effect of over 55% in size
Numbers without * were called inactive; [ ] = dose if it differs, or a comment. Unless noted, calls follow the shape of the dose curve; as a rule, active = well fitted curve in the direction sought with a large enough effect; inconclusive = small, poorly fitted or top-dose-only effect, or another doubt; inactive = no such curve, though single readings can be large; an effect the other way counts as inactive or inconclusive. Potency is read from the fitted curve at half-maximal effect.

What do the screens show for `CC(C)(C)c1ccc2c(c1)C(=O)c1ccccc1C2=O`?
NS1 function inh: -8.7%; AMA1-RON2 inh: inconclusive; Giardia FBPA inh-1: 0.4%; TbPYK inhibitor: -24.7%; LmPK inhibitor: inconclusive

What do the screens show for `CC1(C)CCCC2(C)C3C(O)CC2(C)C(O)C31` (stereo unspecified)?
Giardia FBPA inh-1: 0.4%

How did Oc1ccccc1/C=N/n1c(-c2ccccc2)n[nH]c1=S do in these assays?
NS1 function inh: 7.3%; AMA1-RON2 inh: 76.6%; Giardia FBPA inh-1: -7.0%; TbPYK inhibitor: inconclusive; LmPK inhibitor: -10.7%

How did O=C(O)Cn1c2c(c3ccccc31)CSc1ccc(Cl)cc1-2 do in these assays?
NS1 function inh: -42.6%; AMA1-RON2 inh: -3.4%; Giardia FBPA inh-1: 7.08µM*; TbPYK inhibitor: -6.9%; LmPK inhibitor: 1.1%; Giardia growth: -0.4%[10.4 µM]; Mammalian tox: 2.3%; Giardia FBPA inh-2: 17.4%; Rabbit aldolase: 12.6%; GAPDH counter: 15.8%

How did CC(C)N(Cc1ccccc1)S(=O)(=O)c1ccc(-c2cc(C(F)(F)F)on2)s1 do in these assays?
TbPYK inhibitor: -4.1%

What do the screens show for `S=c1nc[nH]c2c1ncn2C1CCCC1`?
NS1 function inh: -0.3%; AMA1-RON2 inh: 77.7%; Giardia FBPA inh-1: 3.97µM*; TbPYK inhibitor: inconclusive; LmPK inhibitor: -0.6%; Giardia growth: 7.6%[38.3 µM]; Mammalian tox: -2.9%; Giardia FBPA inh-2: -3.2%; Rabbit aldolase: -11.4%; GAPDH counter: -4.7%

Results for COc1cccc(Cn2c(=O)cnc3cnc(Oc4cccc(Cl)c4)nc32)c1 ?
Giardia FBPA inh-1: -8.5%; TbPYK inhibitor: -3.4%

How did COc1cccc(CCc2nnc(CCC(=O)N3CCN(Cc4ccccn4)CC3)o2)c1 do in these assays?
NS1 function inh: 12.6%; AMA1-RON2 inh: 36.1%; Giardia FBPA inh-1: 5.61µM*; TbPYK inhibitor: 10.3%; LmPK inhibitor: -0.8%; Giardia growth: -1.4%[38.3 µM]; Mammalian tox: -7.3%; Giardia FBPA inh-2: -6.5%; Rabbit aldolase: 3.9%; GAPDH counter: 1.6%

What do the screens show for `CC1(C)C2CCC(C2)C1(C)NC(=O)CN1CCN(Cc2ccccc2)CC1` (stereo unspecified)?
NS1 function inh: 5.6%; AMA1-RON2 inh: -23.0%; Giardia FBPA inh-1: 15.8µM*; TbPYK inhibitor: -1.0%; LmPK inhibitor: 1.4%; Giardia growth: -0.3%[10.4 µM]; Mammalian tox: 2.8%; Giardia FBPA inh-2: -4.5%; Rabbit aldolase: 4.4%; GAPDH counter: -8.6%

What do the screens show for `COC(=O)C/C=N/N=C1/NC(=O)/C(=C/C(=O)O)S1`?
NS1 function inh: -1.2%; AMA1-RON2 inh: 25.8%; Giardia FBPA inh-1: 17.7µM*; TbPYK inhibitor: -17.8%; LmPK inhibitor: 0.6%; Giardia growth: -0.3%[10.4 µM]; Mammalian tox: 0.9%; Giardia FBPA inh-2: -10.5%; Rabbit aldolase: -9.8%; GAPDH counter: -13.6%

What do the screens show for `N/C(=N\OC(=O)c1ccc2ccccc2c1)c1ccncc1`?
NS1 function inh: -35.9%; AMA1-RON2 inh: 3.0%; Giardia FBPA inh-1: -4.6%; TbPYK inhibitor: -4.6%; LmPK inhibitor: -21.9%

Results for N#C/C(=C\c1ccccc1)C(=O)NNS(=O)(=O)c1cccc([N+](=O)[O-])c1 ?
AMA1-RON2 inh: 54.2%; TbPYK inhibitor: -15.2%

How did CC(NC(=S)NNS(=O)(=O)c1cccc([N+](=O)[O-])c1)c1ccccc1 (stereo unspecified) do in these assays?
NS1 function inh: -2.9%; AMA1-RON2 inh: 79.6%; Giardia FBPA inh-1: 15.8µM*; TbPYK inhibitor: -12.5%; LmPK inhibitor: 0.3%; Giardia growth: 11.7%; Mammalian tox: 11.6%; Giardia FBPA inh-2: 3.0%; Rabbit aldolase: 14.8%; GAPDH counter: 26.2%

Results for O=C(NNC(=S)Nc1ccc(Cl)c(Cl)c1)c1ccccn1 ?
NS1 function inh: -52.4%; AMA1-RON2 inh: -75.3%; Giardia FBPA inh-1: 14.1µM*; TbPYK inhibitor: -4.4%; LmPK inhibitor: -0.3%; Giardia growth: -14.8%[10.4 µM]; Mammalian tox: inconclusive; Giardia FBPA inh-2: 28.2%; Rabbit aldolase: 14.6%; GAPDH counter: 18.1%

Results for Cc1cc(C=C2C(=O)N(C)C(=S)N(C)C2=O)c(C)n1-c1cccnc1 ?
NS1 function inh: 11.9%; AMA1-RON2 inh: 17.0%; Giardia FBPA inh-1: 3.15µM*; TbPYK inhibitor: inconclusive; LmPK inhibitor: 0.3%; Giardia growth: -29.4%; Mammalian tox: 6.5%; Giardia FBPA inh-2: -12.4%; Rabbit aldolase: -6.7%; GAPDH counter: -29.1%

How did COc1cccc([C@@H]2Oc3ccc(Br)cc3C(=O)[C@H]2OC(=O)NS(=O)(=O)c2ccc(C)cc2)c1 do in these assays?
Giardia FBPA inh-1: 3.0%

How did C[C@H]1[C@H](C)CC[C@]2(C(=O)O)CC[C@]3(C)C(=CCC4[C@@]5(C)C[C@@H](O)[C@H](O)[C@@](C)(CO)[C@@H]5CC[C@]43C)[C@H]12 (stereo partly specified) do in these assays?
Giardia FBPA inh-1: 20.4%

What do the screens show for `CCCn1c(/C=C/c2ccccc2)nc2ccccc21`?
NS1 function inh: -84.7%; AMA1-RON2 inh: 40.7%; Giardia FBPA inh-1: -18.6%; TbPYK inhibitor: -8.8%; LmPK inhibitor: inconclusive

What do the screens show for `CNc1nc(-c2ccccc2)[n+](-c2ccc(C)cc2)s1`?
NS1 function inh: -9.4%; AMA1-RON2 inh: -25.0%; Giardia FBPA inh-1: 12.6µM*; TbPYK inhibitor: inconclusive; LmPK inhibitor: 22.4µM*; Giardia growth: inconclusive; Mammalian tox: -15.4%; Giardia FBPA inh-2: inconclusive; Rabbit aldolase: 10µM*; GAPDH counter: 5.8%

What do the screens show for `CCN(CC)COC(=S)S`?
NS1 function inh: -19.8%
